From the supplement of paper PMC5499739
The full ranking holds about 16,000 sequences; the median of “Z-score” is about -0.37, and the highest 2% start at about 3.1. Only a selection was taken, and the highest values are over-represented in it overall.

test system: RBM10 RRM1-ZnF-RRM2 (GST-tagged construct); test: RNAcompete 7-mer binding Z-score; higher = stronger binding preference
Description: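 RNAcompete: 20 pmol GST-tagged RBM10 RNA-binding constructs were incubated with a designed RNA pool of about 241,000 sequences up to 41 nt (1.5 nmol) on glutathione beads for 30 min at 4 °C and washed. Bound RNAs were identified by microarray hybridisation. Each RNA 7-mer is scored by a one-sided Z-score of its enrichment, computed over probes that contain the 7-mer within longer pool sequences.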

Sequence | RNAcompete 7-mer binding Z-score
AAAACGU | -0.0197
CGUAGGG | 2.3
CGGUAGG | 2.15
AGGGGGA | 2.14
GGGCGGG | 3.52
AGGAUAA | 1.21
UAAGGGU | 3.54
UGGUAGU | 0.585
GACUCCA | -0.704
AUGGGGA | 4.23
AGAAGGA | 4.29
UAGGAAG | 1.94
UCAACCC | -0.752
GAAUGGU | 2.65
CGGGUAU | 1.39
CCGGUGC | -0.136
CGUGGGA | 2.39
GAGGGGG | 2.83
GACAAGU | 0.148
CGCUAAU | -0.628
UGAUUGA | 0.00216
GGACGGC | 1.05
UAGGGAA | 3.46
UCACCAA | -0.65
ACGAGGC | 0.742

Sequence | RNAcompete 7-mer binding Z-score
AGUGGCA | 1.68
AUGAAGG | 2.82
ACGGGAC | 2.19
UGUGUGG | 1.79
UAUGGGG | 3.19
AAAGAAC | -0.0343
AUGGAGG | 4.33
CAUGAGG | 1.35
GCGUGGG | 3.66
UGGAUGG | 3.42
CUGGGAA | 1.36
GGCCAUG | 0.181
GGGGAGA | 2.53
GGGGAAA | 3.02
GAGCGGC | 1.42
GGAACGG | 4.03
GAAGGUC | 1.25
UCAAUGG | 1.28
GAGGGUU | 2.88
GUGGGUA | 3.07
UGGGGUG | 4.14
UAACAGG | 1.14
CGCCUGG | -0.482
GCGGGAG | 2.64
AGUAAGG | 3.47

Sequence | RNAcompete 7-mer binding Z-score
CGCCUCA | -0.748
AAGGGCU | 1.39
ACUUUCU | -0.959
AAAGGAG | 3.75
UGCGCUG | -0.103
GGGUGAU | 3.16
UUGAGCA | -0.165
UCAGCUU | -0.905
CCCCUCG | -0.573
CGAGGCG | 1.5
UUAGUAA | -0.355
CAGGGAA | 3.07
CGGGUCC | 0.723
UAGGAGG | 2.94
GGACAGU | 1.01
GGGUGCA | 3
CUAGGGU | 2
CGAAGCC | -0.449
GGACUUG | 0.319
GCUGCGG | 1.05
UAAUGGA | 1.64
AAAAAAA | -0.49
GGAGGAU | 2.27
GGAGGGA | 3.6
GUAGGUA | 2.25

Sequence | RNAcompete 7-mer binding Z-score
UGCAUAU | -0.49
GCGGUAU | 0.574
CUGACGG | 0.243
UCAUUAU | -0.621
UAAGGUU | 1.74
GGGUUGG | 4.05
GAAAAGG | 4.73
AGUGGGC | 2.96
GUAGGGA | 4.26
UCGGUGA | 0.479
AAAGGUA | 3.53
GGGCGGU | 2.58
UGAAAUU | -0.686
AGAUGCU | -0.777
AAUGGGG | 4.38
GCUGGGA | 1.69
GAGAGGG | 2.75
GCGUGGA | 2.22
AAUGGAG | 3.01
UGUAAAG | 0.257
CGAGGUA | 1.8
UGUAGCC | -0.624
UUGGGGC | 2.04
GCGGUGG | 3.01
UCUCCCA | -0.697

Sequence | RNAcompete 7-mer binding Z-score
AGAAUGU | 0.184
ACUGCCC | -0.439
AGGGGGG | 2.05
UAGGAGC | 1.74
UCGUAAG | -0.326
UAGGCUA | 0.392
UCAGGGG | 1.46
AGAAAGG | 4.73
AGGGGGC | 1.4
CUCGUUC | -0.61
UGGGUUA | 2.83
GGGUUGA | 3.53
GGGGGUA | 3.52
AUACACA | -0.187
GAUGGGG | 4
GAGGGUC | 1.39
AAUGGGU | 4.1
UGGCACA | 0.497
UAGGGGA | 3.81
AGGGGCG | 2.07
CACGAAA | -0.366
UGGGUGC | 2.74
CUGGGGC | 0.956
GGGAGGA | 3.24
UAAAGGA | 1.64

Sequence | RNAcompete 7-mer binding Z-score
CGGUGGU | 1.62
UUCGGGA | 0.734
AUCGCAA | -0.388
GGGGAGG | 3.33
UCGCGUU | -0.602
GGAGAGA | 1.26
ACAAGGA | 1.94
CUUAGCU | -0.832
CAAGGGA | 2.5
ACAUAUC | -0.526
CCGGACC | -0.712
GGAAAAA | 1.95
UGGUAAG | 1.73
GACGGGU | 2.37
AAGGAUA | 2.92
GGAGGCU | 1.29
AUUCGAG | -0.114
GGGGGGC | 2
UCAGCGU | -0.26
AGGGAAU | 3.2
GGUGGGC | 3.19
GCAGGAU | 1.22
GUGUUCA | -0.442
CUUUUGA | -0.755
GUACCCC | -0.242

Sequence | RNAcompete 7-mer binding Z-score
GUGGGUG | 3.76
UAACGCU | -0.646
AGGAGGA | 2.22
AAUUCAC | -0.643
AGGGAAC | 3.06
AGAAAAU | 0.0859
GGCCGGU | 0.279
CUCUUCC | -0.879
GACUUCA | -0.672
GUAAAGG | 3.36
CCGUUGG | 0.228
ACCCUCA | -0.846
CGCGUGG | 1.41
CUUUAGG | -0.369
UGGGUAA | 2.38
AGGGUAA | 4.77
AAAAUUU | -0.544
CUACUAU | -0.657
CUGGGCG | 1.05
UAUGGGA | 2.76
ACGGGAU | 1.88
GGUAUGG | 4.03
AGUGGAU | 2.33
CGGAAGG | 2.53
UCGGGGA | 1.7

Sequence | RNAcompete 7-mer binding Z-score
GUCAGUU | -0.289
GAAAUCG | 0.195
CUUUCCG | -0.777
UGGAAAG | 2.78
AAUAUAC | -0.26
CUGGGGG | 1.81
UUGGGUU | 2.05
UGAGCCC | -0.435
UAAGUCA | -0.0816
CGGUAGA | 1.01
UUCCUGA | -0.763
CACCCUG | -0.89
GUAAGGA | 3.28
GUAUGGA | 2.44
AUUGGUG | 1.84
AAGAGGG | 3.05
UCAAUGC | -0.533
CGUCAUA | -0.519
AUUCUCC | -0.679
GGGAAUG | 3.43
CGGGUGC | 1.94
GAGAAGA | 1.04
UAGCGGA | 1.01
CCGUUUU | -1.01
GCCGGGG | 1.4

Sequence | RNAcompete 7-mer binding Z-score
AUAGGGU | 4.33
GGGAGGG | 4.06
GGUGGGG | 4.34
AGGGGUA | 3.66
UAAAGGG | 2.65
GUGGGGU | 4.45
GGUGGUG | 3.25
UAUAGGG | 2.76
CGAUUGG | 0.825
UCGUGGG | 2.23
CAGGGAG | 3.08
CUUCUCA | -0.981
AGCUUCG | -0.795
GGUUAGG | 4.22
AGGGUGC | 2.43
AGGAAUG | 2.07
CAGGGUA | 2.88
GCGUGUC | -0.235
GCAGGGG | 3.15
GUAAAGU | 0.396
CUAGGGA | 1.6
GGACCGU | 0.0532
ACAGAUC | -0.508
AUGCAUC | -0.362
ACACAUG | -0.0962

Sequence | RNAcompete 7-mer binding Z-score
CGGAAUA | 0.65
UAUGGAG | 1.68
CGUAAAG | -0.0743
AUGCUCA | -0.766
GGGUGCG | 2.85
UGUAGAU | 0.235
CUGGGUG | 1.82
UUCCAGA | -0.519
GCUCGAC | -0.53
AGGCGUA | 0.716
ACGAGGG | 3.71
GAGUAGU | 0.68
ACCUCUG | -0.814
GGUGGGA | 3.75
CGCAAAG | -0.22
GGGGGCA | 2.33
AAUGGAA | 3.27
CUGAAGG | 0.902
UCUUAGC | -0.817
ACGGCGG | 1.11
UAGGGGU | 3.84
GAACGGG | 4.29
GGAGAGG | 3.28
GGUGAAA | 1.83
UCGGGGU | 1.76

Sequence | RNAcompete 7-mer binding Z-score
UCGAGGG | 1.93
UAAGGUA | 1.39
UGGGUAC | 2.59
AGUGGGG | 4.66
AGAAGGG | 4.09
UAGAAGU | 0.319
UCUUUAA | -0.803
ACAGGAG | 2.7
GGUAGAG | 3.68
UGCGGGA | 1.7
AUUUUCU | -0.803
GAGAUGU | 0.392
CCGAACU | -0.839
CGGAGGU | 2.46
UGGGGGC | 3.18
GAUAAGG | 3.81
CUUGGGG | 1.13
AACAAAG | 0.355
AUAGUGG | 1.69
GUCGUCC | -0.377
UGUGGGC | 1.83
GACGAGA | 0.691
AUAAGGU | 1.74
CUCGAAA | -0.493
CAAAGAU | -0.282

Sequence | RNAcompete 7-mer binding Z-score
GGGUAGG | 4.42
CUUAAAC | -0.646
UUGGGCG | 2.45
CCUAUAU | -0.799
AAGGGCG | 3.12
CGUGGAA | 1.29
GGACAGG | 3.23
CGAGAGG | 1.46
GCUUGUG | -0.479
GAUAUGA | 0.643
GGGCUGC | 1.14
UCUGUUA | -0.795
CCGGGUG | 1.62
AGCUCAG | -0.486
GCCUAUU | -0.901
GAGGGAG | 3.04
CGGAUAU | 0.348
AAGGGGA | 4.44
GGCUUGU | -0.318
GGGGGGU | 3.13
CUAACCC | -0.766
UCAUGGG | 1.19
CGUAGAG | 0.636
AAAUGGA | 3.34
GAAAAAG | 1.52

Sequence | RNAcompete 7-mer binding Z-score
GGGAAAG | 4.49
CUGUCCU | -0.817
AUGGGUC | 2.15
GGGUGAC | 2.92
UGGGGUA | 3.36
UGGAAGU | 1.6
UCAGAGU | 0.0786
CAAUGGG | 3.4
ACGGGUC | 1.42
CUAUCGA | -0.781
UGGAGGC | 2.16
GAGGUGG | 3.37
GCUUUAA | -0.726
GCGCGGC | 0.811
GGUGUCG | 1.21
GAGGAAG | 3.52
GAUCCAG | 0.0641
CAAGGUG | 2.13
GUCAAUU | -0.602
AAGGUGC | 2.55
UUGAGGG | 3.15
GAAAUCU | -0.46
UGCGGUC | -0.00512
GAGGGGU | 3.64
CCGGGGA | 1.12

Sequence | RNAcompete 7-mer binding Z-score
UCUUUUG | -0.632
GGCCGUA | 0.0786
CGAGGGG | 3.29
CAGGGUC | 1.42
GUUCUAC | -0.759
CGGGGUA | 3.42
CGAGGUU | 0.727
UAUUCAA | -0.606
AAUCGCU | -0.825
CGAACUC | -0.719
UUACUGC | -0.799
CAAAGGG | 2.78
CGGAAGA | 0.862
GGAUAGA | 2.48
UUAAAGC | -0.439
CGGGAGG | 2.96
AGGAUGG | 3.4
GAAGGGU | 4.15
UAAAGCC | -0.661
GUCCUGC | -0.606
GGGAUGC | 2.65
GGGGUGG | 4.09
UUUCGAU | -0.664
GUGGGAC | 2.4
AGUGGUA | 1.92

Sequence | RNAcompete 7-mer binding Z-score
AUUGGGA | 2.99
UUCAUUU | -0.737
ACCUACA | -0.814
GUAAAAG | 0.767
GCCAUGU | -0.632
CGGAGGC | 1.24
GGGGAAU | 3.13
CGAGCGG | 3.33
ACACCCU | -0.941
UGUACUU | -0.715
ACUUUGG | -0.351
AUAGAGG | 1.79
UGAUCCA | -0.515
AUUCCGG | -0.559
UGGCUUU | -0.464
GGGGAGU | 2.86
AUUGGGU | 2.74
